# From ChEMBL document CHEMBL3433997, “St. Jude Leishmania screening dataset” (2016)
# Key:
# Format in all cases: functional
# [1] = molecular target: Solute carrier family 2, facilitated glucose transporter member 1 (Homo sapiens) (UniProt P11166); experiment: ST_JUDE_LEISH: Cytotoxicity at 2uM final concentration against transgenic Leishmania Mexicana promastigotes LmGLUT1 that are glucose transport deficient and complemented with the human glucose transporter GLUT1. Activity is measured by DNA content using SYBR green in vitro
# [2] = molecular target: Hexose transporter 1 (Plasmodium falciparum) (UniProt O97467); experiment: ST_JUDE_LEISH: Cytotoxicity at 2uM final concentration against transgenic Leishmania Mexicana promastigotes LmPfHT that are glucose transport deficient and complemented with the Plasmodium falciparum hexose transporter. Activity is measured by DNA content using SYBR green in vitro
# [3] = molecular target: Glucose transporter (Leishmania mexicana) (UniProt O61059); experiment: ST_JUDE_LEISH: Cytotoxicity at 2uM final concentration against transgenic Leishmania Mexicana promastigotes LmGT2 that are glucose transport deficient and complemented with the L. Mexicana glucose transporter 2. Activity is measured by DNA content using SYBR green in vitro
# Chain of Solute carrier family 2, facilitated glucose transporter member 1 (Homo sapiens) (P11166 whole entry): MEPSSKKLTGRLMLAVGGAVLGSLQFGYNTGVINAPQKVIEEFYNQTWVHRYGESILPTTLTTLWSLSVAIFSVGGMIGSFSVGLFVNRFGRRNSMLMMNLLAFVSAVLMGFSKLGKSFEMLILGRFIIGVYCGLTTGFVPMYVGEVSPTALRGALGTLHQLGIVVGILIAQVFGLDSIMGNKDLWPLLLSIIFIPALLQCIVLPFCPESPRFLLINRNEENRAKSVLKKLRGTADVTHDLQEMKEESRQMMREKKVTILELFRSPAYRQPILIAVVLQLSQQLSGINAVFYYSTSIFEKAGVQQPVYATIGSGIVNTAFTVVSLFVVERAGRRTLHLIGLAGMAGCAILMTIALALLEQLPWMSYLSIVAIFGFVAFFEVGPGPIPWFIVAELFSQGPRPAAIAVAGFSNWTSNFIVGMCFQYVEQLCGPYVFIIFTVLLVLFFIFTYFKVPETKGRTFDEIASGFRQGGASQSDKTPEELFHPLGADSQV
Compound,inhibition [1],inhibition [2],inhibition [3]
CC1CCC(NCc2c(O)ccc3ccccc23)CC1 (stereo unspecified),2.01%,1.89%,2.46%
CCOC(=O)CCCc1cc(NC2CCN(C)CC2)nc(Nc2ccc(C)cc2)n1,-2.45%,0.71%,-2.59%
c1ccc(CCNCc2cccc(-c3ccccc3CNCc3ccc4c(c3)OCO4)c2)nc1,0.71%,0.88%,0.68%
COC(=O)c1ccc(CN2CCC(N(Cc3cccc(Oc4ccccc4)c3)S(=O)(=O)c3ccc(NC(C)=O)cc3)CC2)cc1,0.23%,0.78%,0.32%
Oc1ccc(CCCNc2nc(NCc3cccc4ccccc34)nc(N3CCNCC3)n2)cc1,-1.06%,0.53%,0.63%
CN1CCCc2ccc(NC(=O)c3ccc(-c4cc(C(F)(F)F)nn4C)s3)cc2C1,2.28%,1.85%,-2.38%
CN(C)S(=O)(=O)n1ccc2c3c(N)nc(N)nc3ccc21,44.3%,46.3%,29.3%
N#Cc1ccc(C=NNc2nc3ccccc3[nH]2)cc1,3.61%,1.98%,-0.11%
CC1CN(Cc2cccc(F)c2)CCN1c1ccc(NC(=O)c2ccc(F)cc2)cc1 (stereo unspecified),2.15%,1.55%,8.54%
COc1ccc(Nc2ncc(Cl)c(Nc3cccnc3C(N)=O)n2)cc1N1CCN(C)CC1,89.9%,92.6%,85.9%
COc1cc2s/c(=N\C(=O)c3cccc([N+](=O)[O-])c3)n(C)c2cc1OC,9.71%,10.7%,6.9%
Cc1cc(OC(C)C(=O)N2CCc3ccccc32)ccc1Cl (stereo unspecified),4.58%,3.8%,6.71%
CC(=O)c1cccc(Nc2nc3ccc(OCc4cc(Cl)cc(Cl)c4)c(C#N)c3[nH]2)c1,3.61%,2.38%,2.87%
Nc1nc(N)c2c3c(ccc2n1)CCC3,0.87%,1.48%,1.24%
Cc1cccc2nc(-c3cccc(-c4cccc(CNCCc5cccn5C)c4)c3)[nH]c12,0.04%,2.29%,-0.27%
O=C(/C=C/c1ccc(Cl)c(Cl)c1)NCCCCCN1CCCN(C(=O)Nc2ccc(Cl)c(C(F)(F)F)c2)CC1,-0.86%,-0.33%,-2.37%
c1cc(CNCCN2CCNCC2)cc(-c2cccc(-c3nc4ccccc4[nH]3)c2)c1,1.08%,1.4%,0.14%
COc1ccc2nccc(N3CCC(CCNCc4ccc5c(n4)NC(=O)CO5)CC3)c2c1,1.72%,5.22%,-0.63%
Cc1nc2ccc3ccc(CNc4ccc(C(=O)N[C@@H](CCC(=O)O)C(=O)N[C@@H](Cc5cccs5)C(=O)O)c(F)c4)cc3c2c(=O)[nH]1,6.55%,7.51%,6.36%
CCOC(=O)c1cn(CC)c2cc(OCc3ccccc3)ccc2c1=O,0.45%,0.36%,4.59%
CCOc1ccc(/C=C/C(=O)Nc2cccc3c2CCN(C)C3)cc1,8.24%,7.2%,6.27%
Cc1cccc2nc(-c3ccc(-c4cccc(CNCCCNS(C)(=O)=O)c4)s3)[nH]c12,0.75%,2.35%,-2.06%
O=S(=O)(NCCN1CCCC1)c1ccc(-c2ccccc2CNC2Cc3ccccc3C2)cc1,66.1%,67.7%,50.5%
CCNc1cc(C)nc(Nc2ccc(NC(=O)c3c(F)cccc3Cl)cc2)n1,10.6%,11%,2.56%

Compound,inhibition [1],inhibition [2],inhibition [3]
CN(C)CCN(C)Cc1ccc(-c2ccc(NC(=O)c3cccc(Cl)c3)cc2)cc1,7.23%,6.44%,6.55%
CN1CCC(N(Cc2ccc(-c3ccc(Cl)cc3)cc2)C(=O)Cn2c(CCc3cccc(F)c3F)cc(=O)c3ccccc32)CC1,8.97%,3.73%,8.07%
Cc1nn(CC(C)C)c2sc(C(=O)N3CCN(S(=O)(=O)c4ccc(C#N)cc4)CC3)cc12,10.3%,8.28%,5.07%
COc1ccc2nccc([C@@H](O)CN3CCC(NCc4[nH]c5ccccc5c4F)CC3)c2c1,9.88%,9.58%,1.18%
CCCC(C)Nc1nc(C)cc(N[C@@H](Cc2ccccc2)C(=O)NCCc2ccccc2)n1 (stereo partly specified),2.61%,3.38%,-0.17%
Cc1ccoc1C(=O)Nc1ccc(-c2cccc(-c3nc4cccc(C)c4[nH]3)c2)cc1,2.21%,2.54%,1.34%
O=C(CCc1ccccc1)NC(c1ccc(Cl)cc1)c1ccc2cccnc2c1O (stereo unspecified),-0.41%,1.91%,3.42%
COc1cc2nc(NCCC(C)C)n3nc(-c4ccccc4)nc3c2cc1OC,-1.19%,-0.07%,-1.51%
Cc1cc(C(=O)Nc2ccc3c(c2)CCN3C2CCN(Cc3cccc4cc[nH]c34)C2)no1 (stereo unspecified),2.23%,1.71%,3.09%
CCOc1ncccc1CN1CCC(N2CCc3cc(NC(=O)c4ccco4)ccc32)C1 (stereo unspecified),0.43%,-0.71%,1.65%
O=C(NC1CCCCC1)N(Cc1ccc(-c2cccc(CNC3CCCC3)c2)cc1)C1CCN(Cc2ccccc2)CC1,6.18%,7.64%,5.72%
Cc1ccccc1C1CCN(C2CCC(NC(=O)c3ccc4c(c3)-c3nocc3C(C)O4)CC2)CC1 (stereo unspecified),5.85%,4.08%,5.18%
Cc1[nH]c2ccccc2c(=O)c1Br,5.04%,5.06%,-5.87%
O=C(NCCCCN1CCC(c2ccc3c(c2OCCO)CCCC3)CC1)c1ccc(-c2ccc(C(F)(F)F)cc2)cc1,-0.75%,0.12%,5.23%
COc1cccc(CCc2ccc(O)c3c2C[C@H]2C[C@H]4[C@H](N(C)C)C(O)=C(C(N)=O)C(=O)[C@@]4(O)C(O)=C2C3=O)c1,4.53%,4.13%,1.64%
O=C(NC1CCN(Cc2ccccc2)C1)c1ccc(Nc2ccc(Br)cc2)nc1 (stereo unspecified),1.79%,0.12%,-1.43%
Cc1nnsc1C(=O)Nc1ccc(-c2cccc(-c3nc4cc(F)ccc4[nH]3)c2)cc1,1.36%,1.3%,-2.69%
COCc1cc(C)nc2sc(C(=O)Nc3cc(C(C)(C)C)ccc3O)c(N)c12,3.32%,2.62%,-0.92%
COc1ccc2[nH]ccc(=NN=Cc3ccccc3F)c2c1,7.58%,7.67%,7.56%
Fc1ccc(Nc2ccnc3cc(I)ccc23)c(Cl)c1,2.32%,2.73%,1.47%
c1ccc(CN2CCN(c3cc(-c4cncc(-c5ccccc5)c4)nc(-c4ccccc4)n3)CC2)cc1,1.99%,2.26%,1.99%
Cc1cc(OCCN2CCCCC2)ccc1NC(=O)c1cccc2c(=O)n(Cc3ccc(Cl)cc3)cnc12,103%,104%,105%
CN(C)S(=O)(=O)c1ccc(C(=O)N(c2nc(-c3ccccc3)cs2)C2CCCCC2)cc1,3.2%,3.31%,2.06%
COc1cccc(-c2ccc(O)c(CNCCc3cccc(F)c3)c2)n1,-0.7%,3.14%,2%

Compound,inhibition [1],inhibition [2],inhibition [3]
Cc1nc2nc(N)nc(N)c2c(C)c1Cc1cccc(C#N)c1,3.44%,2.87%,2.88%
O=C(/C=C/c1ccc(Cl)c(Cl)c1)NCCCCCCN1CCN(C(=O)Nc2ccc(C(F)(F)F)cc2)CC1,2.86%,3.11%,3.19%
CC(C)(C)c1ccc(NC(=O)c2cccc(CN3CCCN(CC4CCCCC4)CC3)c2)cc1,3.24%,1.77%,3.88%
Cc1cccc(C(=O)Nc2ccnc(N3CCC(N(C)Cc4cccc(O)c4)CC3)c2)c1,2.07%,1.88%,3.02%
CC1CN(Cc2csc(Nc3ccccc3)n2)CC(C)O1 (stereo unspecified),-0.51%,0.99%,3.5%
Cc1cccc2nc(-c3cccc(-c4ccc(NC(=O)CC5NC(=O)c6ccccc65)cc4)c3)[nH]c12 (stereo unspecified),8.73%,9.29%,7.01%
CCCC(C)NC(=O)[C@H](CC1CCCCC1)NC(=O)c1ccc(O)c(-c2cccc(C(F)(F)F)c2)c1 (stereo partly specified),-1.37%,3.47%,0.42%
OCC(CO)(CO)NCc1ccc2c3c(cccc13)-c1ccccc1-2,12.1%,14.8%,8.44%
CC(C)c1ccc(C=CC(=O)N2CCC(CCN3CCC(c4c[nH]c5ccccc45)CC3)CC2)cc1,-1.34%,-1.09%,-0.06%
COc1cc(OC)c2c(C)cc(NCCCn3ccnc3)nc2c1,2.59%,3.68%,0.88%
C[C@@H]([C@@H](CCCc1ccc(Cl)cc1)C(=O)N[C@H](C(=O)Nc1cccnc1)C(C)(C)C)N(O)C=O,1.13%,0.19%,1.52%
CCCC1N=C(N)N=C(N)N1c1ccc(C)cc1 (stereo unspecified),4.06%,2.51%,2.47%
CS(=O)(=O)Nc1ccc2[nH]cc(C3CCN(CCCCCNC(=O)/C=C/c4ccc(Cl)c(Cl)c4)CC3)c2c1,3.05%,3.77%,3.35%
O=C(NCCc1cccc(Cl)c1Cl)c1cnc(N2CCN(c3ccncc3)CC2)c(Cl)c1,77.2%,81.6%,83.9%
COc1ccc(CNC2CCN(C)CC2)cc1-c1ccc(S(=O)(=O)NCCc2ccccn2)c(F)c1,3.16%,2.16%,4.77%
Cc1ccc(Nc2nc3cc(Nc4ccnc(Nc5cccc(CS(C)(=O)=O)c5)n4)ccc3o2)cc1,4.03%,2.49%,0.38%
Cc1cccc(CNc2nc(C)cc(N[C@@H](Cc3ccccc3)C(=O)NCCc3ccccc3)n2)c1,3.88%,3.72%,0.77%
COc1ccccc1CCNc1nc(C)cc(N[C@@H](CC(C)C)C(=O)NCc2cccc(F)c2)n1,9.56%,8.52%,8.86%
c1ccc(COc2ccc(Cn3ccc(-c4ccc(-n5ccnc5)cc4)n3)cc2)cc1.c1ccc(COc2ccc(Cn3nccc3-c3ccc(-n4ccnc4)cc3)cc2)cc1,0.24%,1.54%,1.48%
CC(=O)Nc1ccc(OCCN(CC(C)C)c2ccc(C(F)(F)F)c(C#N)c2)c(Cl)c1,6.51%,10.4%,8.7%
CC(=O)Nc1ccc(C(=O)Nc2ccc(-c3csc(-c4nc5ccccc5[nH]4)c3)cc2)cn1,1.44%,1.57%,0.75%
Cn1ccc2c3c(N)nc(N)nc3ccc21,0.43%,1.8%,1.34%
Cc1nc2c(=O)sc3ccccc3c2n1Cc1ccccc1,0.4%,7.03%,-1.55%
Cc1cc(=NN=Cc2ccccc2Cl)c2ccccc2[nH]1,8.12%,8.36%,5.86%
